# Screening results as filed in PubChem.
# The list is a sample of the results.
# aSyn 5UTR act = Activators via SNCA 5'UTR binding, MLPCN | alpha-synuclein 5'UTR reporter, activators screen | activity score, % (tested at 7.5 µM), hits read low | 300,000 compounds, 7.1% hits; in the data active = activity score below about -60%
# An asterisk follows results filed as active.
SMILES,aSyn 5UTR act
Cc1ccc(NC(=O)COc2ccc3c(c2)CCC3)nc1,-98*
Cc1ccc(NC(=O)Cc2cccs2)cc1Cl,-116*
Cc1cccc(NC(=S)NCc2ccccn2)c1,-77*
CCS(=O)(=O)N1Cc2ccccc2CC1C(=O)Nc1cccc(OC)c1 (configuration not stated),-87*
CN(C)/C=N/C(=S)Nc1ccc(Cl)c(Cl)c1,-66*
COc1cc2ccccc2cc1C(=O)Nc1ccccc1Cl,-139*
Cc1ccc2cc(NC(=O)c3cccc(F)c3)ccc2n1,-79*
O=C(/C(C=Nc1ccc(F)cc1)=C(/O)c1ccco1)C(F)(F)F,-113*
O=C(CCc1ccc(S(=O)(=O)N2CCOCC2)cc1)OCc1nc2ccccc2s1,-85*
Cc1noc(C)c1C(=O)Nc1nc2ccc(Cl)cc2s1,-82*
CN(C(=O)c1cc(-c2ccccc2)on1)C1CCCCC1,-188*
Cc1ccsc1/C=N/NC(=O)c1ccccn1,-151*
COc1cccc2c(=O)c(C(=O)NCc3cccs3)c[nH]c12,-139*
CCn1c(C)nc2cc(C(=O)NNC(=S)Nc3ccccc3)ccc21,-164*
COc1ccc(C2CC(c3ccc(Cl)cc3)=NN2C(C)=O)cc1 (configuration not stated),-116*
Cc1ccc(-c2cc(-c3ccc(F)cc3)nc(N)c2C#N)o1,63
COc1ccc(/C=C/C2=Nc3ccccc3NC(C)(C)C2)cc1OC,-78*
Cc1ccc2[nH]c3ccccc3c(=O)c2c1,-93*
CN(C)c1ccc(NC(=O)c2ccc3nsnc3c2)cc1,-166*
COc1ccc(NC(=O)Nc2ccc3oc(C)nc3c2)cc1,-164*
NC(N)=NC(=S)Nc1ccc(Cl)cc1,-106*
O=c1cc(-c2ccc(O)cc2)oc2ccc(O)cc12,-151*
Cc1ccc2sc3ccc(NC(=O)c4ccccc4Cl)cc3c(=O)c2c1,-109*
O=[N+]([O-])c1cccc(-c2ccc(/C=N/Nc3nc(N4CCCCC4)nc(N4CCCCC4)n3)o2)c1,73
CCS(=O)(=O)N1Cc2ccccc2CC1C(=O)Nc1cccc(C)c1 (configuration not stated),-102*
SMILES,aSyn 5UTR act
N#CC(C#N)=c1ccc2c(c1)NC1(CCCCC1)N=2,-337*
C=CCn1cccc(C(=O)Nc2ccc(F)cc2)c1=O,-101*
COc1cccc(CNc2ncc(Br)cc2Br)c1O,-125*
COC(=O)c1cnc(SCc2ccc(Cl)cc2)n1C,-70*
CCOc1ccc(NC(=O)c2ccco2)c([N+](=O)[O-])c1,-131*
COc1ccccc1NCC(=O)N/N=C(\C)c1cccs1,-92*
CC(=O)O[C@@]12CO[C@@H]1C[C@H](O)[C@@]1(C)C(=O)[C@H](O)C3=C(C)[C@@H](OC(=O)[C@H](O)[C@@H](NC(=O)OC(C)(C)C)c4ccccc4)C[C@](O)([C@@H](OC(=O)c4ccccc4)[C@H]21)C3(C)C,72
Cc1ccccc1C(=O)N/N=C/c1ccccn1,-80*
O=C(OCc1nc2ccccc2s1)c1cc2ccccc2oc1=O,-100*
CCCC(=O)Nc1nc(C)c(-c2csc(Nc3cc(OC)ccc3OC)n2)s1,61
Cc1cc(C(F)(F)F)c2c(N)c(C(=O)Nc3cc(C)on3)sc2n1,-125*
Cc1ccc(-c2nnc(-c3cccc(NC(=O)c4cccs4)c3)o2)cc1,-94*
Cc1nc2nc(-c3cccnc3)nn2c(C)c1Cl,-74*
O=C(Nc1nnc(-c2ccccc2Cl)o1)c1cccnc1,-94*
c1ccc(-c2noc(-c3ccncc3)n2)nc1,-62*
CS(=O)(=O)c1ccc2nc(NC(=O)c3ccccc3Cl)sc2c1,-109*
Cc1nc(NC(=O)c2ccc(F)cc2)sc1C(=O)Nc1ccc2c(c1)CCC2,-99*
CC(=O)c1cnc(-c2ccccc2Cl)s1,-82*
CC1(C)C2C/C(=N\O)C(C)(/[N+]([O-])=C/c3cccc([N+](=O)[O-])c3)CC21 (configuration not stated),-62*
N#C/C(=C(/O)CN1CCCCC1)c1nc(-c2ccc(Cl)cc2)cs1,-110*
Nc1c(Br)cc2oc(-c3ccccc3)nc2c1Br,-179*
CCOC(=O)c1cn[nH]c1NC(=S)Nc1ccc(Cl)cc1,-66*
O=C(N/N=C/c1ccc(Br)cc1)c1ccc(Br)o1,-207*
Cc1ccc(/C=N/NC(=O)c2cccs2)cc1[N+](=O)[O-],-107*
Cc1cccc(C(=O)Nc2ccc3c(c2)ncn3C)c1,-112*
SMILES,aSyn 5UTR act
C/C(=N\NC(=O)c1cc(Br)ccc1O)c1cccs1,-111*
O=[N+]([O-])c1cc(S(=O)(=O)/N=C(/c2ccccc2)N2CCOCC2)ccc1Cl,-83*
COCc1nc(-c2ccc(-c3ccccc3)nc2OC)no1,-100*
Cc1ccc2c(COC(=O)c3ccccc3Br)cc(=O)oc2c1,-179*
CC(C)C(=O)NC(=S)Nc1sc2c(c1C(N)=O)CCCC2,-121*
CC(C)(C)C1CCC(=O)N(CCOc2ccccc2)CC1 (configuration not stated),-101*
N#C/C(=C/c1cccs1)c1ccccn1,-117*
COc1ccc(-n2cnc3sc4c(c3c2=O)CCCC4)cc1,-88*
O=C(Nc1nccs1)c1ccc(COc2c(F)c(F)cc(F)c2F)cc1,-107*
Cc1ccc(-c2noc(C3CCCN(C(=O)c4ccccc4Br)C3)n2)o1 (configuration not stated),-92*
CC(C)(C)C(=O)/C=C(N)/C=C/c1ccccc1,-76*
Cn1c(SCc2c(F)cccc2Cl)nnc1-c1cccs1,-83*
O=C(Nc1ccccc1F)c1ccc([N+](=O)[O-])s1,-115*
COc1cccc(-c2nnc(-c3ccco3)o2)c1,-147*
Cc1ccc(NC(=O)CCC(=O)c2cccs2)c(O)c1,-80*
COc1cc(/C=N/Nc2cccc3cccnc23)cc(OC)c1O,-94*
Cc1cccc(NC(=O)c2ccc3c(c2)OCCO3)n1,-84*
CC(C)[C@H](NC(=O)c1ccccc1Cl)C(=O)Nc1nc(-c2ccccn2)cs1,64
Cc1ccc(/C=N/NC(=O)c2ccoc2C)o1,-137*
O=C(NCC1CCCO1)c1cc2c(s1)CCC2 (configuration not stated),-122*
COc1cccc(Nc2cc(C)c3ccccc3n2)c1,-63*
CC(=O)Nc1cc(C(=O)OCC(=O)c2ccc(C)cc2)ccc1C,-151*
Clc1ccc(OCCCN2CCCCC2)c(Br)c1,-88*
CCSc1ccc(/C(N)=N/OC(=O)c2cccs2)cn1,-120*
N/C(=N\OC(=O)c1ccc(Br)cc1)c1cccc([N+](=O)[O-])c1,-179*
SMILES,aSyn 5UTR act
O=C(Cc1ccccc1)Nc1ccc(CN2CCOCC2)cc1,-87*
CCOC(=O)c1[nH]c2c(c1-c1ccccc1)C(=O)CC(c1ccccc1)C2 (configuration not stated),-66*
O=C(N/N=C/C(Br)=C/c1ccccc1)C1CC1,-195*
O=C(NC(=S)Nc1cccc(Cl)c1N1CCCC1)c1ccc(-c2cccc([N+](=O)[O-])c2)o1,-63*
COc1cccc(-c2nc(-c3ccc(NC(=O)c4cccs4)cc3)no2)c1,-154*
CN(C(=O)OC(C)(C)C)c1ccc(-c2nc3ccccc3s2)cc1,104
O=C(Nc1nc2c(s1)CCCC2)c1ccc(Br)s1,-93*
CCc1ccc(C(=O)c2cc3ccc(O)cc3oc2=O)cc1,-106*
CNc1nc(N2CCc3ccccc32)ncc1F,-109*
NC(=O)Cn1c(=O)n(Cc2ccco2)c(=O)c2c3c(sc21)CCCCC3,-80*
CCOc1ccc(N(CC(=O)Nc2ccc(OC)cc2)S(C)(=O)=O)cc1,-69*
